# PubChem BioAssay (NCI)
# About 79,000 compounds went through this panel and 15% of them were active in at least one assay; those are over-represented in the sample as a whole. Active and inactive are the calls of the source. Rule as the data show it: active = growth inhibition above about 70%; inactive = the rest.
# Key:
# [1] = NCI Yeast Anticancer Drug Screen. Data for the rad50 strain (AID 155);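 also: 0% = growth of vehicle-only cultures of the same strain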; conditions: S. cerevisiae rad50 strain growth inhibition; at 50.0 µM; stronger effect = higher value
# In short: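 Cells are treated with compound, grown, and their growth is then scored against vehicle-only cultures of the same repair-deficient yeast strain.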
# [2] = NCI Yeast Anticancer Drug Screen. Data for the mec2-1 strain (AID 157); conditions: S. cerevisiae mec2-1 strain, at 50.0 µM, stronger effect = higher value
# In short: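 Mutant yeast (mec2-1) grown with compound; growth inhibition relative to vehicle control reported.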
# [3] = NCI Yeast Anticancer Drug Screen. Data for the sgs1 mgt1 strain (AID 161);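 also: 0% = growth of cultures given vehicle only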; conditions: S. cerevisiae sgs1 mgt1 strain, at 50.0 µM, stronger effect = higher value
# In short: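 Percent growth inhibition was derived by comparing compound-exposed mutant yeast with vehicle-exposed cultures. The strain carries alterations in DNA damage repair.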
# [4] = NCI Yeast Anticancer Drug Screen. Data for the cln2 rad14 strain (AID 165);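 also: 0% = growth equal to vehicle treated cultures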; conditions: S. cerevisiae cln2 rad14 strain, at 50.0 µM, stronger effect = higher value
# In short: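 Readout is yeast growth inhibition versus vehicle-treated controls, using a strain with cln2 and rad14 alterations exposed to compound.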
# [5] = NCI Yeast Anticancer Drug Screen. Data for the bub3 strain (AID 167); conditions: S. cerevisiae bub3 mutant strain, at 50.0 µM, stronger effect = higher value
# In short: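 Part of a panel of yeast mutants defective in DNA damage repair or cell cycle regulation. Each strain is grown with compound, and inhibition is calculated relative to solvent-treated cultures.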
# [6] = NCI Yeast Anticancer Drug Screen. Data for the mlh1 rad18 strain (AID 175); conditions: S. cerevisiae mlh1 rad18 strain growth inhibition; at 50.0 µM; stronger effect = higher value
# In short: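 Genetically defined yeast (DNA repair-deficient) exposed to compounds; growth inhibition determined relative to vehicle.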
SMILES,growth inhibition [1],growth inhibition [2],growth inhibition [3],growth inhibition [4],growth inhibition [5],growth inhibition [6]
CC12CC(=O)Nc3ccccc3N1C(c1ccccc1)=NO2 (configuration not stated),-11.5% (inactive),-29.4% (inactive),-6.6% (inactive),3% (inactive),-14.8% (inactive),-7.4% (inactive)
O=C(O)C(NCCCNC(C(=O)O)c1ccccc1)c1ccccc1 (configuration not stated),22.4% (inactive),14.2% (inactive),22.6% (inactive),37.6% (inactive),21.7% (inactive),19.1% (inactive)
Cc1ccc(C(=O)Nc2ccc(CP(=O)(O)O)cc2)cc1NC(=O)c1cccc(N)c1,-27.2% (inactive),-14.7% (inactive),-20.4% (inactive),0.9% (inactive),-9% (inactive),4.15% (inactive)
COC(=O)c1c(-c2ccc(OC)c(OC)c2)cn(C)c1C,19.4% (inactive),12.8% (inactive),21% (inactive),-6.15% (inactive),10.5% (inactive),25.2% (inactive)
COc1c2c(c(OC)c(C(C)=O)c1OC(=O)c1ccccc1)CCO2,1% (inactive),-14.4% (inactive),11.4% (inactive),11.8% (inactive),0.05% (inactive),15.6% (inactive)
Cc1ccc(-n2ncc3c(N)ncnc32)cc1,10.2% (inactive),12.4% (inactive),2.6% (inactive),-19% (inactive),-7.8% (inactive),-14.2% (inactive)
O=S1(=O)C(c2ccccc2Cl)=C(O)C(O)=C1c1ccccc1Cl,-0.6% (inactive),-35.4% (inactive),5.05% (inactive),6% (inactive),-2.1% (inactive),11.2% (inactive)
C=C1C(=O)O[C@H]2[C@H]1CC(=O)/C(C)=C\CC[C@@]1(C)O[C@@H]21,29.2% (inactive),59.4% (inactive),63.4% (inactive),35.5% (inactive),64.8% (inactive),43.1% (inactive)
CCCCc1ccc(Nc2nc(=S)c3[nH]cnc3[nH]2)cc1,26.9% (inactive),19.6% (inactive),32.2% (inactive),23.9% (inactive),35% (inactive),6.5% (inactive)
Nc1ncc([N+](=O)[O-])c(N)n1,2.75% (inactive),5.45% (inactive),7.75% (inactive),0.7% (inactive),-13.8% (inactive),15.9% (inactive)
O=C1c2ccccc2C(=O)N1CNc1cccc(Cl)c1,6.45% (inactive),13.2% (inactive),9.45% (inactive),10.1% (inactive),4.6% (inactive),22.4% (inactive)
CC(=O)CC(=O)NC12CC3CC(CC(C3)C1)C2,-12.4% (inactive),-18.3% (inactive),-27.6% (inactive),-3.95% (inactive),-23.1% (inactive),-1.55% (inactive)
O=[N+]([O-])c1ccc(CS(=O)(=O)c2ccccc2)o1,21.4% (inactive),-1.45% (inactive),24.5% (inactive),-15.9% (inactive),1.15% (inactive),4.6% (inactive)
CC1(C)[C@H]2Cc3c(ccc4c3C(=O)OC4=O)[C@@H]1C2,6.75% (inactive),-3.9% (inactive),0.35% (inactive),-30.6% (inactive),-17.4% (inactive),2.45% (inactive)
CCC(C)(O)c1cn(-c2cccc(S(=O)(=O)O)c2)nn1 (configuration not stated),-9.3% (inactive),-10.2% (inactive),-8.05% (inactive),5.95% (inactive),-8.65% (inactive),-8.35% (inactive)
CC1CN(CNC(=O)NCN2CC(C)OC(C)C2)CC(C)O1 (configuration not stated),15.7% (inactive),-3.7% (inactive),24.8% (inactive),11.9% (inactive),0.95% (inactive),-0.8% (inactive)
Cc1cc(C)c(NC(=O)Nc2cccc(F)c2)c(C)c1,20.8% (inactive),11% (inactive),13.2% (inactive),19.2% (inactive),23.4% (inactive),13.3% (inactive)
O=C1NC(N2CCCC(CO)C2)=N/C1=C\c1ccc(O)cc1 (configuration not stated),13.1% (inactive),2.05% (inactive),-15.3% (inactive),33.4% (inactive),-9.6% (inactive),-31.6% (inactive)
CCC/C=C1\CCC(CN(C)C)C1=O (configuration not stated),-9.8% (inactive),7.85% (inactive),18.6% (inactive),-1.4% (inactive),-11.9% (inactive),15.1% (inactive)

SMILES,growth inhibition [1],growth inhibition [2],growth inhibition [3],growth inhibition [4],growth inhibition [5],growth inhibition [6]
CC(=O)OC1CC2(C)OC(Cc3ccccc32)O1 (configuration not stated),-37.2% (inactive),-3.05% (inactive),-58.6% (inactive),4.4% (inactive),-23.1% (inactive),-43.5% (inactive)
C(=C1/NC(c2ccccc2)=Nc2ccccc21)/c1ccccc1,24.3% (inactive),-0.5% (inactive),10.9% (inactive),37.6% (inactive),4.85% (inactive),29.8% (inactive)
OC1c2ccccc2-c2c(Cl)cc(Cl)cc21 (configuration not stated),0.25% (inactive),6.1% (inactive),11.2% (inactive),-45.9% (inactive),3.95% (inactive),1.95% (inactive)
O=C(CN1CCCc2ccccc21)c1ccc(Cl)cc1,-13.2% (inactive),-2.05% (inactive),2.55% (inactive),9.2% (inactive),14.1% (inactive),4.35% (inactive)
CCCSc1nnc(SCCC)c2[nH]cnc12,0.85% (inactive),-5.45% (inactive),0.95% (inactive),-22.3% (inactive),2.4% (inactive),-8.7% (inactive)
CC(C)C(N)(C(=O)O)c1ccccc1 (configuration not stated),-19.7% (inactive),-20.2% (inactive),-51.5% (inactive),-73.4% (inactive),-14.9% (inactive),-24.9% (inactive)
CC(Sc1nc2ccccc2c(=O)[nH]1)c1ccccc1 (configuration not stated),3.1% (inactive),-1.85% (inactive),3.3% (inactive),-21.8% (inactive),7.3% (inactive),-6.7% (inactive)
CN1CCC(CC(O)(c2ccccc2)C2CCCCC2)C1 (configuration not stated),-5.9% (inactive),-14.1% (inactive),-2.3% (inactive),-24.4% (inactive),4.2% (inactive),-20.9% (inactive)
CCCCCCC(O)CCCCCCCCCCCO (configuration not stated),41.5% (inactive),-15.4% (inactive),1.05% (inactive),-43% (inactive),10.2% (inactive),15.5% (inactive)
CP(=O)(CCSc1ccccc1)c1ccccc1 (configuration not stated),-12.5% (inactive),-20.5% (inactive),-0.85% (inactive),23.6% (inactive),-10.7% (inactive),-21.1% (inactive)
CCc1ccccc1NC(=O)C(=O)C(C(=O)c1ccc(OC)cc1)c1ccc(OC)cc1 (configuration not stated),19% (inactive),11.9% (inactive),5.4% (inactive),16.4% (inactive),4.45% (inactive),9.05% (inactive)
O=[N+]([O-])c1ccc(N=Cc2ccccc2O)cc1,-19.7% (inactive),-8.05% (inactive),-23.6% (inactive),4.3% (inactive),8.05% (inactive),-6.9% (inactive)
O=C(NC1CCCCC1C1CCCCC1)c1ccc(Cl)cc1 (configuration not stated),1.55% (inactive),2.5% (inactive),-1.3% (inactive),-10.9% (inactive),7.15% (inactive),6.45% (inactive)
CCOC(=O)COS(=O)(=O)C(F)(F)F,21.6% (inactive),-12.7% (inactive),-11.4% (inactive),2.95% (inactive),3.5% (inactive),-10.7% (inactive)
COc1cc(C(=O)O)ccc1OC(C)=O,7.4% (inactive),-20.1% (inactive),-2.15% (inactive),2.15% (inactive),-6.6% (inactive),1.35% (inactive)
Cc1ccc(S(=O)(=O)N2CCSCCN(S(=O)(=O)c3ccc(C)cc3)CCN(S(=O)(=O)c3ccc(C)cc3)CC2)cc1,5.7% (inactive),-2.7% (inactive),0.2% (inactive),-19.9% (inactive),-18.7% (inactive),-18.4% (inactive)
C[N+](C)(CC(=O)Nc1ccc(Cl)cc1)Cc1ccc2c(c1)CCCC2,99.5% (active),99.8% (active),99.8% (active),99% (active),99.3% (active),99.7% (active)
COC1C(CO)OC(n2c3c(Cl)cccc3c3c4c(c5c6cccc(Cl)c6[nH]c5c32)C(=O)NC4=O)C(O)C1O (configuration not stated),16.8% (inactive),8.45% (inactive),-1.4% (inactive),20.4% (inactive),7.4% (inactive),-21.1% (inactive)
